Assay outcomes as filed in PubChem BioAssay.
CYP2C9 inh: blockers of cytochrome P450 2C9 activity – biochemical, luminescence, ADME assay, primary screen. P11712. CYP2C9 Supersomes, luciferin-H conversion. inhibition, % at 5 µM. 20% of 96,000 active. AID 777, 2007;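 active means blocking of liver enzyme CYP2C9 beyond about 50% at 5 µM, limit read from the data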
CD11b adhes enh: enhancers of CD11b/CD18 adhesion to fibrinogen, primary screen, K562 cells, luminescence; ATPlite luminescence; activation, % at 10 µM; 0.07% of 93,000 active; AID 1499, 2009;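 active means 10 µM primary screen giving 50% or more activity, confirmed by 40% or more on retest at that dose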
CYP2C19 act: human CYP2C19 activators, primary screen, biochemical, luminescence; Cytochrome P450 2C19 (Homo sapiens), P33261; AID 1025, 2008; 96,000 tested, under 10 active; activation factor at 5 µM; recombinant CYP2C19, luciferin-H EGE luminescence; stronger effect = higher value; 0 = fully inhibited enzyme, 1 = untreated enzyme;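 active means activation factor of at least 2 at 5 µM in the primary screen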
Target sequence (P33261 whole entry, looked up): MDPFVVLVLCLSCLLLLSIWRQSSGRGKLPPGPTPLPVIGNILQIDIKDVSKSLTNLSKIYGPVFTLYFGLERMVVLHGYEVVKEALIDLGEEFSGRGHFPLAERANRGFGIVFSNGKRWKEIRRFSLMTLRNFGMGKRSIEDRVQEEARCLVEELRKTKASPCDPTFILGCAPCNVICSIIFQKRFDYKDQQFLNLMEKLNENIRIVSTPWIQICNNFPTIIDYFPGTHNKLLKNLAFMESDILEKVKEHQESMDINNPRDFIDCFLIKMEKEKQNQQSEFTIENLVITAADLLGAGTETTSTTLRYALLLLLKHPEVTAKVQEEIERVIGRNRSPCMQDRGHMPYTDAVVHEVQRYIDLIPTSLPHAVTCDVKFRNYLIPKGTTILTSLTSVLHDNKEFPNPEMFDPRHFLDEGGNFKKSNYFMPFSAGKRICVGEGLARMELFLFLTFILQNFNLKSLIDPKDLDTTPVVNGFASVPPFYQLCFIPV
Mac1 fbg inh: inhibitors of CD11b/CD18 adhesion to fibrinogen, primary screen, K562 cells, luminescence; Integrin beta-2 (Homo sapiens) + Integrin alpha-M (Homo sapiens), P05107+P11215; ATPlite luminescence; Mn2+ added to activate the integrin; inhibition, % at 10 µM; 0.54% of 93,000 active;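 active means primary inhibition of 50% or more at 10 µM, then 40% or more on retest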
CYP2C9 act: human CYP2C9 activators, primary screen, biochemical, luminescence. Cytochrome P450 2C9 (Homo sapiens), P11712. recombinant CYP2C9, luciferin-H conversion; stronger effect = higher value; factor 1 = untreated enzyme, 0 = blocked. 1.4% of 96,000 active. activation factor at 5 µM;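 active means activation factor of 2 or more for CYP2C9 at a 5 µM dose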
CYP2C19 inh: blockers of cytochrome P450 2C19 activity – biochemical, luminescence, ADME assay, primary screen; P33261; CYP2C19 Supersomes, luciferin-H EGE luminescence, 30 min; inhibition, % at 5 µM; 21% of 96,000 active; AID 778, 2007;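 active means CYP2C19 inhibition above a set limit at 5 µM in the primary screen, cut at about 50% in these data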
Each line names hits and unclear results; the compound was inactive in the other large screens. Most compounds without a hit are left out; they make up all but 28% or so of the library.

CSc1ccccc1NC(=O)CN(C1CCCCC1)S(C)(=O)=O	CYP2C9 inh 90, CYP2C19 inh 93
O=C1CCCN1CCNC(=S)Nc1ccccc1	CYP2C9 inh 52
Cc1c(C(=O)N2CCC(C)CC2)sc2ncnc(N3CCN(c4ccccc4)CC3)c12	CYP2C9 inh 94.8, CYP2C19 inh 65.9
Cc1nc2ccc(S(=O)(=O)Nc3ccccc3C)cc2s1	CYP2C9 inh 70, CYP2C19 inh 97
COc1ccccc1NC(=O)Oc1ccc(C(C)=O)cc1	none (no result: CD11b adhes enh, Mac1 fbg inh)
Clc1ccc(OCc2nn3c(C4CCCCC4)nnc3s2)c(Cl)c1	none
CCOC(=O)C1=C(O)/C(=C\c2ccc(CNC(=O)C(=O)Nc3ccccc3)o2)N=C1C	none
C=CCNC(=O)c1onc(CSc2cccc3ccccc23)c1C(=O)O	CYP2C9 inh 94, CYP2C19 inh 59 (no result: CD11b adhes enh, Mac1 fbg inh)
Cc1ccc(S(=O)(=O)CC#CCOC(=O)c2ccc([N+](=O)[O-])cc2)cc1	none (no result: CD11b adhes enh, Mac1 fbg inh)
CCOC(=O)CCCNC(=O)COC(=O)CCC(=O)c1ccc(F)cc1	none
O=C(O)C1CC(=O)N(c2ccc(Br)cc2)C1 (centres undefined)	none (no result: Mac1 fbg inh)
COc1ccc(-n2nc3c(c2NC(=O)C2CCCC2)CS(=O)C3)cc1 (centres undefined)	none
COc1ccc(C2NC(=O)NC(O)(C(F)(F)F)C2C(=O)c2ccccc2)cc1OC (centres undefined)	none
CSC1=N/C(=C\c2ccccc2F)C(=O)S1	CYP2C19 inh 63
CC(C)C(CCN1C(=O)CCC1=O)C1CCOC(C)(C)C1 (centres undefined)	none (no result: CD11b adhes enh, Mac1 fbg inh)
Cc1ccc(C(=O)NNc2cc(=O)n(C)c(=O)n2C)cc1C	none (no result: CYP2C9 inh, CYP2C19 act, CYP2C9 act, CYP2C19 inh)
CC(C)(C)c1ccc(OCC(O)CSc2ncn[nH]2)cc1 (centres undefined)	none
COc1ccc2nc(NC(=O)CSC3=NCCS3)sc2c1	CYP2C19 inh 64
CCN(C(=O)COC(=O)C(Cc1ccccc1)N1C(=O)c2ccccc2C1=O)C1CCS(=O)(=O)C1 (centres undefined)	none
COc1ccc(NC(=O)C2CSC3c4ccccc4C(=O)N23)cc1 (centres undefined)	CYP2C9 inh 60, CYP2C19 inh 70
CCC1Oc2ccccc2N(CC(=O)NCCCN2CCCCC2CC)C1=O (centres undefined)	none
O=C1Nc2ccc(S(=O)(=O)N3CCOCC3)c3cccc1c23	CYP2C19 inh 59
Cc1cccc(OCC(=O)N2CCN(C(=O)c3cccs3)CC2)c1	CYP2C9 inh 59, CYP2C19 inh 62
CCN(Cc1cc2ccccc2[nH]c1=O)C(=O)c1cccnc1	none
O=C1C(Cl)=C(NCC2CCCO2)C(=O)N1Cc1ccccc1 (centres undefined)	CYP2C19 inh 60
COC(=O)c1ccc(N2CCC(C)CC2)c(N)c1	CYP2C19 inh 60
COc1ccc(-c2nnc(SCC(=O)c3cc(C)n(Cc4cccs4)c3C)o2)cc1	CYP2C9 inh 78, CYP2C19 inh 80
Cc1ccc(NC(=O)C(SCC(=O)O)c2ccccc2)cc1C (centres undefined)	none
CCc1ccc(NC(=O)C(C)Oc2nnc(-c3cccs3)c(-c3cccs3)n2)cc1 (centres undefined)	CYP2C9 inh 68
Cc1ccc(S(=O)(=O)NC(C(=O)Oc2ccc3c(C(F)(F)F)cc(=O)oc3c2)c2ccccc2)cc1 (centres undefined)	Mac1 fbg inh 57 (no result: CYP2C9 inh, CYP2C19 act, CYP2C9 act, CYP2C19 inh)
Cn1c(-c2cccc(OCc3ccccc3)c2)nc2c1c(=O)[nH]c(=O)n2Cc1ccccc1	CYP2C9 inh 54
O=C(CSc1nnc(-c2ccc(O)cc2)n1-c1ccccc1)CC(=O)Nc1ccccc1	none (no result: CYP2C9 inh, CYP2C19 act, CYP2C9 act, CYP2C19 inh)
c1ccc(CCNc2ccc3nncn3n2)cc1	CYP2C19 inh 64.0
CC1(C)CC(=O)C2=C(C1)OC(N)=C(C#N)C2c1ccsc1 (centres undefined)	CYP2C19 inh 63
O=C(NCCCn1ccnc1)c1cnn2c1NC(c1ccccc1)CC2C(F)(F)F (centres undefined)	CYP2C9 inh 97, CYP2C19 inh 85
O=C(CSc1nnc(CNC(=O)C23CC4CC(CC(C4)C2)C3)n1-c1ccccc1)Nc1ccccc1	none (no result: CYP2C9 inh, CYP2C19 act, CYP2C9 act, CYP2C19 inh)
COC(=O)/C=C1/S/C(=N/NC(=O)c2ccccc2)NC1=O	none (no result: CD11b adhes enh, Mac1 fbg inh)
O=C(OCC(=O)N1CCN(C(=O)c2ccco2)CC1)c1ccc(S(=O)(=O)N2CCCCC2)cc1	CYP2C9 inh 59.7
O=C1C2C3C=CC(O3)C2C(=O)N1CC(O)c1ccccc1 (centres undefined)	none
O=C(NCC1(c2ccccc2)CCCC1)c1cccc(Br)c1	none (no result: CD11b adhes enh, Mac1 fbg inh)
CCC1Oc2ccccc2N(CC(=O)Nc2ccccc2OC)C1=O (centres undefined)	CYP2C9 inh 63.0, CYP2C19 inh 77.5
Cc1cccc(/C=N/NC(=O)c2cc(-c3cccnc3)nc3c2c(C)nn3-c2ccccc2)c1	none (no result: CYP2C9 inh, CYP2C19 act, CYP2C9 act, CYP2C19 inh)
Cc1ccc(OCCCn2c(CO)nc3ccccc32)cc1	CYP2C9 inh 53.3, CYP2C19 inh 95.2
CC(C)Oc1ccc(CNC2CCOC(C)(C)C2)cc1 (centres undefined)	none
C=C(C)c1cccc(C(C)(C)NC(=O)Nn2cnnc2)c1	CYP2C9 inh 50, CYP2C19 inh 73
CC(C)=CCC(C)(C)C1OCCN1C(=O)c1ccccc1 (centres undefined)	CYP2C19 inh 71
Cc1ccc(O)c(C(=O)c2cnc3c(c2)CN(CCC(C)C)C(=O)N3)c1	CYP2C9 inh 64
Cc1ccccc1-c1cc(C(=O)Nc2sc(C(=O)OC(C)C)c(C)c2C#N)c2ccccc2n1	CYP2C9 inh 85, Mac1 fbg inh 95
CC(C)CC(NC(=O)C1CCCCC1)C(=O)NCc1ccccn1 (centres undefined)	none
O=c1[nH]n(Cc2ccccc2)c(=O)c2ccccc12	CYP2C19 inh 72 (no result: CD11b adhes enh, Mac1 fbg inh)
Cc1ccccc1Nc1nc(N)nc(CSc2nc3ccccc3c(=O)n2CCCO)n1	CYP2C9 inh 99, CYP2C19 inh 90
CCOC(=O)c1c(-c2ccc(F)cc2)csc1NC(=O)c1c(-c2ccccc2)noc1C	none (no result: CYP2C9 inh, CYP2C19 act, CYP2C9 act, CYP2C19 inh)
N#Cc1cc(-c2ccccc2)nnc1Oc1ccccc1Cl	none
CC(=O)N1CCN(c2ccc(NC(=O)c3ccc(N4CCCC4)c([N+](=O)[O-])c3)cc2Cl)CC1	none
CCCCCCN1C(=O)C(O)=C(C(C)=O)C1c1ccc(Cl)cc1 (centres undefined)	CYP2C9 inh 75
CCOC(=O)c1sc(Nc2ccccc2)nc1C	none
CCN(CC)S(=O)(=O)c1ccc(NC(=O)c2c(-c3ccccc3)noc2C)cc1	CYP2C19 inh 65
